Experimental data from PubChem BioAssay (Tox21).
Inconclusive results are not listed. The source made the active and inactive calls. Unless noted, calls follow the shape of the dose curve; as a rule, active = well fitted curve in the direction sought with a large enough effect in the repeat runs; inconclusive = weak or mixed curves; inactive = no such curve, though single readings can be large; an effect the other way counts as inactive or inconclusive.

Legend:
[1] = A CellTox Green Cytotoxicity Assay to monitor cytotoxicity in HepG2 cells - 32 hour (AID 1224883); also: nearly all actives have a fitted effect of over 50% in size
Summary of the method: (§1)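 First, HepG2 cells (600/well) mixed with reagent were plated; second, after 5 h at 37 C they received compounds via pintool; third, fluorescence was measured at 0 h through 40 h at 8 h intervals.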

[2] = A CellTox Green Cytotoxicity Assay to monitor cytotoxicity in HEK293 cells - 8 hour (AID 1224884); also: nearly all actives have a fitted effect of over 35% in size
Summary of the method: (§2)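 Dead-cell fluorescence measured kinetically: asymmetric cyanine dye, HEK293, 600 cells/well, 5 h settle, 23 nL cpd/DMSO, 37 C, reads 0–40 h every 8 h.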

[3] = qHTS RealTime-Glo MT Cell Viability Assay in HepG2 cells - 16 hour (AID 1224885); also: nearly all actives have a fitted effect of over 50% in size
Summary of the method: (§3)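 Viability was tracked continuously by NanoLuc luminescence from prosubstrate reduced by living HepG2 cells, at successive time points over 40 h of compound exposure. Cells with reagent were preincubated 5 h at 37 °C before compound addition.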

[4] = qHTS RealTime-Glo MT Cell Viability Assay in HEK293 cells - 24 hour (AID 1224886); also: top concentration of the series differs between compounds; nearly all actives have a fitted effect of over 50% in size
Summary of the method: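 Viability tracked continuously by luminescence as live cells reduce a prosubstrate for NanoLuc; HEK293 cells preincubated 5 h, compound-treated at 37 C, and read at 0, 8, 16, 24, 32 and 40 h.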

[5] = qHTS RealTime-Glo MT Cell Viability Assay in HEK293 cells - 8 hour (AID 1224887); also: top concentration of the series differs between compounds; nearly all actives have a fitted effect of over 50% in size
Summary of the method: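 600 HEK293 cells per well, dispensed already mixed with RealTime-Glo MT reagents. Compound dosing came 5 h later. The same wells were read for luminescence at 0, 8, 16, 24, 32 and 40 h of exposure at 37 C.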

[6] = A CellTox Green Cytotoxicity Assay to monitor cytotoxicity in HEK293 cells - 16 hour (AID 1224888); also: nearly all actives have a fitted effect of over 35% in size
Summary of the method: as §2

[7] = qHTS RealTime-Glo MT Cell Viability Assay in HepG2 cells - 0 hour (AID 1224889); also: nearly all actives have a fitted effect of over 50% in size
Summary of the method: as §3

[8] = A CellTox Green Cytotoxicity Assay to monitor cytotoxicity in HepG2 cells - 8 hour (AID 1224890); also: nearly all actives have a fitted effect of over 45% in size
Summary of the method: as §1

[9] = qHTS assay to identify small molecule antagonists of the androgen receptor (AR) signaling pathway using the MDA cell line in the presence of 0.5 nM R1881 - cell viability counter screen (AID 1259242); also: nearly all actives have a fitted effect of over 45% in size
Summary of the method: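 qHTS format. MDA-kb2 (MMTV-luc, AR/GR responsive) + cpd + 0.5 nM R1881 final, 16 hr 37C/0% CO2 → CellTiter-Fluor 30 min → fluorescence intensity.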

[10] = qHTS assay to identify small molecule HDAC inhibitors (AID 1259364);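 also: wild-type HCT-116 cells with endogenous class I/II HDAC activity; top concentration of the series differs between compounds; nearly all actives have a fitted effect of over 45% in size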
Summary of the method: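 Quantitative high-throughput format: overnight-seeded HCT-116 cells got compounds for 2 hr at 37C; HDAC-Glo I/II reagent added, 30 min RT, luminescence measured.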

[11] = qHTS assay to identify small molecule HDAC inhibitors - cell viability counter screen (AID 1259365)
Summary of the method: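 Luminescence from CellTiter-Glo, developed 30min at room temperature, reports viability of wild-type HCT-116 cells treated 2hr with compounds at 37 C and 5% CO2 after overnight plating.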

[12] = qHTS assay to identify small molecule agonists of the sonic hedgehog signaling (Shh) pathway - cell viability counter screen (AID 1259366); also: nearly all actives have a fitted effect of over 50% in size
Summary of the method: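 Cytotoxicity counter screen run in the same wells as the Shh reporter assay. NIH/3T3 cells carrying a Gli1 response element–driven luciferase were treated with DMSO-dissolved compounds for 24hr, and live-cell protease activity was measured with CellTiter-Fluor.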

[13] = qHTS assay to identify small molecule antagonists of the sonic hedgehog signaling (Shh) pathway - cell viability counter screen (AID 1259367); also: nearly all actives have a fitted effect of over 55% in size
Summary of the method: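 Conditioned medium drove Shh signaling in 3T3 Gli1-Luc cells exposed to compounds at 37C and 5% CO2. Viability was determined from CellTiter-Fluor fluorescence, with reagent incubated 1 hr after 23 hr of treatment.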

[14] = qHTS assay to identify small molecule agonists of the sonic hedgehog signaling (Shh) pathway (AID 1259368; calls by dose curve;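 also: NIH/3T3-derived 3T3Gli1-Luc cells carrying a stable Gli1-driven firefly luciferase reporter; series mostly up to about 92 µM; nearly all actives have a fitted effect of over 15% in size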)
Summary of the method: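 Quantitative high-throughput format using a Gli1-driven firefly luciferase reporter line derived from NIH/3T3 cells. After a 24 hr compound treatment at 37 C and 5% CO2, luminescence reported Gli1 response element activity.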

[15] = qHTS assay to identify small molecule antagonists of the sonic hedgehog signaling (Shh) pathway (AID 1259369; calls by dose curve; also: nearly all actives have a fitted effect of over 45% in size)
Summary of the method: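 Stable Gli1-Luc reporter NIH/3T3 clone; quantitative HTS in stimulated mode with conditioned medium. Luminescence measured after 24hr compound treatment at 37 C.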

[16] = target: Estrogen receptor beta (Homo sapiens) (UniProt Q92731); test: qHTS assay to identify small molecule agonists of the estrogen receptor beta (ER-beta) signaling pathway (AID 1259377; active = well fitted activation curve with a large enough effect in the signal ratio in the repeat runs, not every such curve was filed as active; the % refers to the signal ratio)
Summary of the method: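 HEK293T ER-beta-UAS-bla; 2% charcoal-stripped FBS; cells pre-incubated 6 hr, compound 16 hr, 37C/5% CO2; LiveBLAzer B/G FRET substrate 2 h RT; fluorescence intensity read.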

[17] = qHTS assay to identify small molecule antagonists of the estrogen receptor alpha (ER-alpha) signaling pathway using the BG1 cell line in the presence of 0.1 nM 17-beta-estradiol - cell viability counter screen (AID 1259241); also: nearly all actives have a fitted effect of over 40% in size
Summary of the method: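 VM7Luc4E2, 4,000 cells/well, phenol red-free medium + 10% charcoal-stripped FBS; 24 hr plating; cpd + 0.1 nM E2 final, 22 hr 37C/5% CO2; CellTiter-Fluor 30 min, fluorescence.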

[18] = target: Androgen receptor (Homo sapiens) (UniProt P10275); test: qHTS assay to identify small molecule antagonists of the androgen receptor (AR) signaling pathway using the MDA cell line in the presence of 0.5 nM R1881 (AID 1259243); also: nearly all actives have a fitted effect of over 50% in size
Summary of the method: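 Antagonist mode quantitative HTS in MDA-kb2 MMTV-luciferase cells, agonist R1881 at 0.5 nM final, 16 hr exposure at 37C and 0% CO2, luminescent detection.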

[19] = qHTS assay to identify small molecule phospholipidosis (PLD) inducers (AID 1259344; active = well fitted curve in the direction sought with a large enough effect; an effect the other way counts as inactive or inconclusive)
Summary of the method: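 After 4 h attachment on collagen I, HepG2 cells were dosed with compound alongside LipidTOX Red, kept 24 h at 37 C, fixed, and imaged for lamellar phospholipid pits.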

[20] = target: Estrogen receptor (Homo sapiens) (UniProt P03372); test: qHTS assay to identify small molecule antagonists of the estrogen receptor alpha (ER-alpha) signaling pathway using the BG1 cell line in the presence of 0.1 nM 17-beta-estradiol (AID 1259244); also: nearly all actives have a fitted effect of over 50% in size
Summary of the method: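 Reporter is a stably transfected luciferase under four estrogen responsive elements in VM7Luc4E2 cells expressing native full-length ER-alpha; inhibition of 0.1 nM (final) 17beta-estradiol-driven signal over 22 h is read by luminescence.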
% is scaled to controls: 0 for no effect and ±100 for the full control effect.

Sequence of Estrogen receptor (Homo sapiens) (P03372 whole entry, looked up): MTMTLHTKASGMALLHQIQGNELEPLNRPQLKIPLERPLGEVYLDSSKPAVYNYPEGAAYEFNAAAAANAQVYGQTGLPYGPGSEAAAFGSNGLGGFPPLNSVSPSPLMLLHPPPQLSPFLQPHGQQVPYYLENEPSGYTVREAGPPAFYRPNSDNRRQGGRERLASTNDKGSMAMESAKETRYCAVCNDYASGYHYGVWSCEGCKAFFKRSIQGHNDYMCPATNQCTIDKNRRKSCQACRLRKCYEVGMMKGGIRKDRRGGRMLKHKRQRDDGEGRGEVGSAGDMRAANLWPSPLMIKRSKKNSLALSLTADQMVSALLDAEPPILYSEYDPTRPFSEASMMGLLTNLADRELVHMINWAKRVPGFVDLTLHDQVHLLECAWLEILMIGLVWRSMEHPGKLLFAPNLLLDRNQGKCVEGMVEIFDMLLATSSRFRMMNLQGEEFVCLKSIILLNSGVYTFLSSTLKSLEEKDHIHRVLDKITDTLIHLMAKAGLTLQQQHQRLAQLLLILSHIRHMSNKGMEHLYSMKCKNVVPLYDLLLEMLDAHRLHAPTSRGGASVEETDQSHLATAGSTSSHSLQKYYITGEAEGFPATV
Sequence of Androgen receptor (Homo sapiens) (P10275 whole entry, looked up): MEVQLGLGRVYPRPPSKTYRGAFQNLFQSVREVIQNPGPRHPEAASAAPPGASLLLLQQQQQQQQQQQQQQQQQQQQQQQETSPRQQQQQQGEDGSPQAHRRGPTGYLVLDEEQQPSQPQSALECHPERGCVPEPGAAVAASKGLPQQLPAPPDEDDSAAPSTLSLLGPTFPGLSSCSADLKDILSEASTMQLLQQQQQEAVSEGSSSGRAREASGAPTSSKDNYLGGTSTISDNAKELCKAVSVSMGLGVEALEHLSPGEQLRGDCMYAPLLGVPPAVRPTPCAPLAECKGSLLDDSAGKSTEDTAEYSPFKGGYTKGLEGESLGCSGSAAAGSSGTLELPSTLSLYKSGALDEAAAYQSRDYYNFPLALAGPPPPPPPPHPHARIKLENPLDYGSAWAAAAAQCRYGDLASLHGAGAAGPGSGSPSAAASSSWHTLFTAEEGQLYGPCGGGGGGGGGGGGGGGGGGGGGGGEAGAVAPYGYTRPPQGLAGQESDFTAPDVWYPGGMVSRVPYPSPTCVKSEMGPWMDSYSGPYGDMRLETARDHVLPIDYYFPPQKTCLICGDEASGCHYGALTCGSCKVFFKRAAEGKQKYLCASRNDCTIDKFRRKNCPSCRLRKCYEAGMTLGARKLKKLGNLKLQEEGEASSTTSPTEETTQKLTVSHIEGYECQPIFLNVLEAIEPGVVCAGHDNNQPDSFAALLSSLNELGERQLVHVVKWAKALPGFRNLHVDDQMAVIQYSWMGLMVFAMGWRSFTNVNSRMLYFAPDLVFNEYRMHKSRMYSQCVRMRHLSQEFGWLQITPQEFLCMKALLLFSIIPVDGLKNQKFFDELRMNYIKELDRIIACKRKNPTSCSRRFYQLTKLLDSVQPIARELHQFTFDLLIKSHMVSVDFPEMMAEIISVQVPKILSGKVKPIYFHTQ
Sequence of Estrogen receptor beta (Homo sapiens) (Q92731 whole entry, looked up): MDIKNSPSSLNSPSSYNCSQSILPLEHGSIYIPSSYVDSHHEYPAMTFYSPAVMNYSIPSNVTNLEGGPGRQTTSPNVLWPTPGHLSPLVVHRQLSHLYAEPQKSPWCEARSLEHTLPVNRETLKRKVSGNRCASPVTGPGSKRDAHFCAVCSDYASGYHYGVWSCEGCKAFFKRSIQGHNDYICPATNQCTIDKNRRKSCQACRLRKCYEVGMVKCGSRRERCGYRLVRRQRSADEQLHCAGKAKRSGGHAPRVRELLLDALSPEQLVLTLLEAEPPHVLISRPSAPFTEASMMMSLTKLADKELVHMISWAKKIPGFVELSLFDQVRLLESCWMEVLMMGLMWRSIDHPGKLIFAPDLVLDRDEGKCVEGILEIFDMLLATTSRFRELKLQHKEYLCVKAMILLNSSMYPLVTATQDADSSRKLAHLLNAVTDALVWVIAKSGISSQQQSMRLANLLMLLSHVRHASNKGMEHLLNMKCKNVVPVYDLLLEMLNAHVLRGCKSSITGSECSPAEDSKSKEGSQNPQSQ

CC(C)C[C@H](NC(=O)CNC(=O)[C@H](Cc1ccc(O)cc1)NC(=O)[C@H](CO)NC(=O)[C@H](Cc1c[nH]c2ccccc12)NC(=O)[C@H](Cc1cnc[nH]1)NC(=O)[C@@H]1CCC(=O)N1)C(=O)N[C@@H](CCCN=C(N)N)C(=O)N1CCC[C@H]1C(=O)NCC(N)=O (stereo in doubt)
inactive: Potency [1] | Potency [2] | outcome [3] | Potency [4] | Potency [5] | outcome [6] | Potency [7] | outcome [8] | outcome [9] | Potency [10] | outcome [11] | Potency [12] | Potency [13] | outcome [14] | Potency [15] | Potency [16]

C=C(C)C(=O)OCCNC(C)(C)C
inactive: Potency [1] | Potency [2] | outcome [3] | Potency [4] | Potency [5] | outcome [6] | Potency [7] | outcome [8] | Potency [17] | Potency [10] | outcome [11] | Potency [12] | Potency [13] | outcome [14] | Potency [15]

COc1nccnc1NS(=O)(=O)c1ccc(N)cc1
inactive: Potency [1] | Potency [2] | outcome [3] | Potency [4] | Potency [5] | outcome [6] | Potency [7] | outcome [8] | outcome [9] | Potency [18] | outcome [19] | Potency [10] | outcome [11] | Potency [12] | Potency [13] | outcome [14] | Potency [16]

O=C(CS(=O)Cc1ccco1)NC/C=C\COc1cc(CN2CCCCC2)ccn1 (configuration not stated)
inactive: Potency [1] | Potency [2] | outcome [3] | Potency [4] | Potency [5] | Potency [7] | outcome [8] | Potency [17] | outcome [9] | Potency [20] | outcome [19] | Potency [10] | outcome [11] | Potency [12] | Potency [13] | outcome [14] | Potency [15] | Potency [16]

CCCN1C[C@H](CSC)C[C@@H]2c3cccc4[nH]cc(c34)C[C@H]21
inactive: Potency [1] | Potency [2] | outcome [3] | Potency [4] | Potency [5] | outcome [6] | Potency [7] | outcome [8] | outcome [9] | Potency [20] | outcome [11] | Potency [12] | Potency [13] | outcome [14] | Potency [15] | Potency [16]

CCCC/C=C/C=C\C=O
inactive: Potency [1] | Potency [2] | outcome [3] | Potency [4] | Potency [5] | Potency [7] | outcome [8] | Potency [17] | outcome [9] | Potency [18] | Potency [20] | Potency [10] | outcome [11] | Potency [12] | Potency [13] | outcome [14] | Potency [16]

CN(C)CCOCCO
inactive: Potency [1] | Potency [2] | outcome [3] | Potency [4] | Potency [5] | outcome [6] | Potency [7] | outcome [8] | outcome [9] | Potency [20] | Potency [10] | outcome [11] | Potency [12] | Potency [13] | outcome [14] | Potency [15]

O=S(O)(O)=S
inactive: cytotoxicity increase [1] 0.202% [at 6.97 µM] | cytotoxicity increase [2] -1.12% [at 6.97 µM] | activity change, negative = cytotoxic [3] 1% [at 6.97 µM] | activity change, negative = cytotoxicity [4] 1.38% [at 6.97 µM] | activity change, negative = cytotoxicity [5] 0.371% [at 6.97 µM] | activity change [6] -0.887% [at 6.97 µM] | activity change, negative = cytotoxicity [7] -0.126% [at 6.97 µM] | cytotoxicity increase [8] 4.07% [at 6.97 µM] | viability change, negative = cytotoxic [9] -0.767% [at 8.39 µM] | activity change, negative = inhibition [10] 3.04% [at 8.39 µM] | activity change, negative = cytotoxicity [11] 0.217% [at 8.39 µM] | viability change, negative = cytotoxic [12] -0.643% [at 8.39 µM] | viability change, negative = cytotoxic [13] 1.07% [at 8.39 µM] | activity change [14] -0.163% [at 8.39 µM]

Cc1c(I)c(=O)n(-c2ccccc2)n1C
inactive: Potency [1] | Potency [2] | outcome [3] | Potency [4] | Potency [5] | outcome [6] | Potency [7] | outcome [8] | outcome [9] | Potency [20] | outcome [19] | Potency [10] | outcome [11] | Potency [12] | Potency [13] | outcome [14] | Potency [15]

COC(=O)CCCCCCCC(=O)OC
inactive: Potency [1] | Potency [2] | outcome [3] | Potency [4] | Potency [5] | outcome [6] | Potency [7] | outcome [8] | outcome [9] | Potency [20] | Potency [10] | outcome [11] | Potency [12] | Potency [13] | outcome [14] | Potency [15] | Potency [16]

CCOC(=O)c1ncn2c1CN(C)C(=O)c1cc(F)ccc1-2
inactive: Potency [1] | Potency [2] | outcome [3] | Potency [4] | Potency [5] | Potency [7] | outcome [8] | Potency [17] | outcome [9] | Potency [18] | Potency [20] | outcome [19] | Potency [10] | outcome [11] | Potency [12] | Potency [15]

CCCCC(CC)COCCO (configuration not stated)
inactive: Potency [1] | Potency [2] | outcome [3] | Potency [4] | Potency [5] | outcome [6] | Potency [7] | outcome [8] | outcome [9] | Potency [20] | Potency [10] | outcome [11] | Potency [12] | Potency [13] | outcome [14] | Potency [16]

O=C1CCCC(=O)O1
inactive: Potency [1] | Potency [2] | outcome [3] | Potency [4] | Potency [5] | outcome [6] | Potency [7] | outcome [8] | Potency [17] | Potency [10] | outcome [11] | Potency [12] | Potency [13] | outcome [14] | Potency [15] | Potency [16]

CC(CN)CC(C)(C)CCN (configuration not stated)
inactive: Potency [1] | Potency [2] | outcome [3] | Potency [4] | Potency [5] | outcome [6] | Potency [7] | outcome [8] | Potency [17] | Potency [10] | outcome [11] | Potency [12] | Potency [13] | outcome [14] | Potency [15] | Potency [16]
